Assay results reported in paper PMC7862700, “An all-to-all approach to the identification of sequence-specific readers for epigenetic DNA modifications on cytosine”.

Columns and labels:
Experiment in all cases: DAPPL (digital affinity profiling via proximity ligation, sequencing); 10 mM Tris-HCl pH 7.5, 50 mM NaCl, 1 mM DTT, 4% glycerol, room temperature, 30 min; GST-TFs on glutathione beads, 16-mer random dsDNA library, 0.1% formaldehyde crosslink after washing; high values mean tight binding
FEV = biological target: T1, FEV (Homo sapiens, UniProt Q99581 1-238); conditions: protein: recombinant; tags: N-terminal GST; dsDNA, one strand shown
T1 sequence: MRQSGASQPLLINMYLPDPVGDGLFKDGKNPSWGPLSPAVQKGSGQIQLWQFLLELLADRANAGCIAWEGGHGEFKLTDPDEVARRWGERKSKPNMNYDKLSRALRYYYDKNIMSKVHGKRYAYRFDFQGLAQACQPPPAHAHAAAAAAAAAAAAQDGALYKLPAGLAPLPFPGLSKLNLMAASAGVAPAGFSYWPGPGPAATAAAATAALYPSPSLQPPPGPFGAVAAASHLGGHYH
Outline: (§1)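 Human transcription factors fused to GST were expressed in yeast, captured on glutathione beads, given DNA barcodes and pooled with a GST-only negative control. Pools were incubated with 200 nmole of a 16-mer random double-stranded DNA library in Tris/NaCl/DTT/glycerol buffer at room temperature for 30 min. They were then washed, crosslinked with 0.1% formaldehyde, proximity-ligated (BsaI/T4 ligase, 1 h, 37 °C), PCR-amplified and sequenced on an Illumina NextSeq500. Binding signal is each 6-mer's read frequency for a factor divided by its frequency for the GST control.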

ETV5 = ETV5 (Homo sapiens, UniProt P41161 1-510); conditions: protein: recombinant; tags: N-terminal GST; dsDNA, one strand shown
Sequence of ETV5 (P41161 whole entry): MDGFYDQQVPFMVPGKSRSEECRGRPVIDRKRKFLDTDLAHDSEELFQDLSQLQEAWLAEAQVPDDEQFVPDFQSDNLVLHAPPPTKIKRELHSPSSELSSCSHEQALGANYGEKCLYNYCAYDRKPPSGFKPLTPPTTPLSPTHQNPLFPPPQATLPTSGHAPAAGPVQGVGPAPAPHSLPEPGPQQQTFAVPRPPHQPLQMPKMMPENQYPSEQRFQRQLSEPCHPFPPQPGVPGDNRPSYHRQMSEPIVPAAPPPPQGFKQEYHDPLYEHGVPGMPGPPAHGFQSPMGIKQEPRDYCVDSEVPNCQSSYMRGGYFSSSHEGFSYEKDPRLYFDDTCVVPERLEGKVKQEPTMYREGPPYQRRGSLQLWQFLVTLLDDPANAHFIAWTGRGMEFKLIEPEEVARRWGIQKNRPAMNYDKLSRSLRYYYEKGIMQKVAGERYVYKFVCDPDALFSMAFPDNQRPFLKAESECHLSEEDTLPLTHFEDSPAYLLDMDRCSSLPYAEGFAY
Outline: as §1

HSF1 = HSF1 (Homo sapiens, UniProt Q00613 1-529); conditions: protein: recombinant; tags: N-terminal GST; chain copies: 3; dsDNA, one strand shown
Sequence of HSF1 (Q00613 whole entry): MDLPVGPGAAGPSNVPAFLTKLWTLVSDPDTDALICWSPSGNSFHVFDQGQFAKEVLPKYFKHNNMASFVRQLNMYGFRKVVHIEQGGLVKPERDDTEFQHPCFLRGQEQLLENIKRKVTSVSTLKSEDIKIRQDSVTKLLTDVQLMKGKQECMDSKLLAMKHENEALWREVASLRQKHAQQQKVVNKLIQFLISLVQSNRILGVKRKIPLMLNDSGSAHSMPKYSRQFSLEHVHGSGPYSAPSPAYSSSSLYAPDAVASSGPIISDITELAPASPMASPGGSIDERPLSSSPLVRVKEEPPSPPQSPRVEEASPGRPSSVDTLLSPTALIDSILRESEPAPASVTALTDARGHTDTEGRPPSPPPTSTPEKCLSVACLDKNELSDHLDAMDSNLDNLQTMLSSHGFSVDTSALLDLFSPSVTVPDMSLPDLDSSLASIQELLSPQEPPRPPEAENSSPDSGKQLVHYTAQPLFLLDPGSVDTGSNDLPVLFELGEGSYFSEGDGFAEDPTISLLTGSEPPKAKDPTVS
Outline: as §1

SPIC = biological target: T2, SPIC (Homo sapiens, UniProt Q8N5J4 1-248); conditions: protein: recombinant; tags: N-terminal GST; dsDNA, one strand shown
T2 sequence: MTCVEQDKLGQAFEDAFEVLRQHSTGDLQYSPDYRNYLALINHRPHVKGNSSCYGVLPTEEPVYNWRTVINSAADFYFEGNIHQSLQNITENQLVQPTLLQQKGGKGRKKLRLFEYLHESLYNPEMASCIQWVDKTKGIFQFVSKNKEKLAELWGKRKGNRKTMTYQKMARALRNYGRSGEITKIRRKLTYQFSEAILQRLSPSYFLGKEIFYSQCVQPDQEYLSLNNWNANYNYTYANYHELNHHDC
Outline: as §1

ELF4 = ELF4 (Homo sapiens, UniProt Q99607 1-663); conditions: protein: recombinant; tags: N-terminal GST; dsDNA, one strand shown
Sequence of ELF4 (Q99607 whole entry): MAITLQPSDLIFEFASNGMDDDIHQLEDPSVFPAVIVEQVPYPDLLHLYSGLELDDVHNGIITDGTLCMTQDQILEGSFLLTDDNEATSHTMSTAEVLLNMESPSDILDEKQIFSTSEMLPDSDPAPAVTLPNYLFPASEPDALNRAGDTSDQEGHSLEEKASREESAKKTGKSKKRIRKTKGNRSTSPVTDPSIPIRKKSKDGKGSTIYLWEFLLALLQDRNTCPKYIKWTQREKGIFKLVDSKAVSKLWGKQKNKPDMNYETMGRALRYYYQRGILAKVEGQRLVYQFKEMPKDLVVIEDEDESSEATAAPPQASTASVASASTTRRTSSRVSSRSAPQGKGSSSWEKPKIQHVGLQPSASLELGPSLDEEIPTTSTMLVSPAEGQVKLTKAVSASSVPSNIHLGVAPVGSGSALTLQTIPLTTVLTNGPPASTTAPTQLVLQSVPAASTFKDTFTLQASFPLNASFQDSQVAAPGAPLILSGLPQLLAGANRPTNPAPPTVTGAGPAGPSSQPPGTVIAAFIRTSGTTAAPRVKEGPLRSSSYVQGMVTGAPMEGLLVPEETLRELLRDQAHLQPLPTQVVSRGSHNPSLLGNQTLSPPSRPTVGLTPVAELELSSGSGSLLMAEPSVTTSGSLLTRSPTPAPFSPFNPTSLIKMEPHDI
Outline: as §1

ELK4 = biological target: T3, ELK4 (Homo sapiens, UniProt P28324-2 1-405); conditions: protein: recombinant; tags: N-terminal GST; dsDNA, one strand shown
T3 sequence: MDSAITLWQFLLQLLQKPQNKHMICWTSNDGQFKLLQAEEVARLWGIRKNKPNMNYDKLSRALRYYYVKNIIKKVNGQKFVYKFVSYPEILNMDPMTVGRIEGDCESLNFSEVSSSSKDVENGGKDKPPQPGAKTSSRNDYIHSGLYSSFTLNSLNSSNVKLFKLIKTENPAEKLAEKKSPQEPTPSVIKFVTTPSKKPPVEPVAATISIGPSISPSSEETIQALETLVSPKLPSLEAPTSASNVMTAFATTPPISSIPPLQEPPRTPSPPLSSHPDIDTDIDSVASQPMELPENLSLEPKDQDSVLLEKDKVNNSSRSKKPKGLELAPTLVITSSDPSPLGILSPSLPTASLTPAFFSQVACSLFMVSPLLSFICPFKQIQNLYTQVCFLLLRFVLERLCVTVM
Outline: as §1

ETV2 = biological target: T4, ETV2 (Homo sapiens, UniProt O00321 1-342); conditions: protein: recombinant; tags: N-terminal GST; dsDNA, one strand shown
T4 sequence: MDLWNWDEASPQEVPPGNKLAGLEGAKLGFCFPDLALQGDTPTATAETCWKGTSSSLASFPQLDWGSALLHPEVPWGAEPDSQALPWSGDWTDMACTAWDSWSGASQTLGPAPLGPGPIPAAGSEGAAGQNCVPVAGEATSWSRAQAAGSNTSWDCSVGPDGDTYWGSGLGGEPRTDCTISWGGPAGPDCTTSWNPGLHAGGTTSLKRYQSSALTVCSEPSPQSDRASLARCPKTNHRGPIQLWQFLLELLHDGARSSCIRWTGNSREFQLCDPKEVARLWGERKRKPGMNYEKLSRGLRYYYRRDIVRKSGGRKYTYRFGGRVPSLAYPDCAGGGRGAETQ
Outline: as §1

ELF3 = biological target: T5, ELF3 (Homo sapiens, UniProt P78545 1-371); conditions: protein: recombinant; tags: N-terminal GST; dsDNA, one strand shown
T5 sequence: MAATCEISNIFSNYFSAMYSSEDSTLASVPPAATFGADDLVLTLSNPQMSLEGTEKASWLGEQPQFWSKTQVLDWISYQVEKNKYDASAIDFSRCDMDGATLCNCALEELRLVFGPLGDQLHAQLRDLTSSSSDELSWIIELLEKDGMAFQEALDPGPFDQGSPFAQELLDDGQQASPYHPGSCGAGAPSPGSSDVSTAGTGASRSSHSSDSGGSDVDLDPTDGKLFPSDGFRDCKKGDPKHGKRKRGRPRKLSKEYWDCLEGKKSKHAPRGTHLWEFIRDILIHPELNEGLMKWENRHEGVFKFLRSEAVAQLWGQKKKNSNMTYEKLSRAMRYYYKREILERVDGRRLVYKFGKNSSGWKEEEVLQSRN
Outline: as §1

CRX = CRX (Homo sapiens, UniProt O43186 1-299); conditions: protein: recombinant; tags: N-terminal GST; dsDNA, one strand shown
Sequence of CRX (O43186 whole entry): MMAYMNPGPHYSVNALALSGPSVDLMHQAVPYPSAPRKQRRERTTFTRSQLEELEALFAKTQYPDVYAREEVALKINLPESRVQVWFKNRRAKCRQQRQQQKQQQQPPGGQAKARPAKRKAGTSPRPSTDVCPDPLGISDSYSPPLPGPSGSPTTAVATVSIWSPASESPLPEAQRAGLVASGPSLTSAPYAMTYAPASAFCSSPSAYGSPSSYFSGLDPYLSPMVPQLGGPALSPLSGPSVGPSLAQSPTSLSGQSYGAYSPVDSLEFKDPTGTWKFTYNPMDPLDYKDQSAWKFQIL
Outline: as §1

ETV1 = ETV1 (Homo sapiens, UniProt P50549 1-477); conditions: protein: recombinant; tags: N-terminal GST; dsDNA, one strand shown
Sequence of ETV1 (P50549 whole entry): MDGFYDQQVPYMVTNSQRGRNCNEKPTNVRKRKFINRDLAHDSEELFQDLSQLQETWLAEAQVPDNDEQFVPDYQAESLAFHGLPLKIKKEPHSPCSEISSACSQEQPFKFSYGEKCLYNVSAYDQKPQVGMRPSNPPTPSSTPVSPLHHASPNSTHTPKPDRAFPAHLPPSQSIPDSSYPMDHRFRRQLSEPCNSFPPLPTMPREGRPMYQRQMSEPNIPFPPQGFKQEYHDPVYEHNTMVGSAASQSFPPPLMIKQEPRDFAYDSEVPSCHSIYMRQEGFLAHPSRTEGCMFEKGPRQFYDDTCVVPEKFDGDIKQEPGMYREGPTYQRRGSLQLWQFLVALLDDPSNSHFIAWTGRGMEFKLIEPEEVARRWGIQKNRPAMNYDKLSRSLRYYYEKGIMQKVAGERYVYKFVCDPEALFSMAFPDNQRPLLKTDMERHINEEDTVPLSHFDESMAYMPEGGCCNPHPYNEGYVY
Outline: as §1

ERF = biological target: T6, ERF (Homo sapiens, UniProt P50548 1-548); conditions: protein: recombinant; tags: N-terminal GST; dsDNA, one strand shown
T6 sequence: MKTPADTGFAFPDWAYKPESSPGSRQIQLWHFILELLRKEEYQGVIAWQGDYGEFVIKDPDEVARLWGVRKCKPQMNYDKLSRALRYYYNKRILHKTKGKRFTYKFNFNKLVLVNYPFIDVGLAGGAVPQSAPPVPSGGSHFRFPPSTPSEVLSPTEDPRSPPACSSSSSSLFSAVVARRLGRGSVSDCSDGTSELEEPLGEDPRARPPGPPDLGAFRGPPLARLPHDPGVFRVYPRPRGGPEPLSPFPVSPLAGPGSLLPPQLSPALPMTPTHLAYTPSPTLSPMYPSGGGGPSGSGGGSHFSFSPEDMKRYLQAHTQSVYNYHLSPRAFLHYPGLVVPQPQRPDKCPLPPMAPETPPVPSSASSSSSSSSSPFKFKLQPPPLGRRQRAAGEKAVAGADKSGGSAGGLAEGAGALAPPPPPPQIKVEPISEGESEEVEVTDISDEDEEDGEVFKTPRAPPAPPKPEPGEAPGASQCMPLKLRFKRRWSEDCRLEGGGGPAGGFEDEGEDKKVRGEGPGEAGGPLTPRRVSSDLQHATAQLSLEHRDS
Outline: as §1

ETV3L = biological target: T7, ETV3L (Homo sapiens, UniProt Q6ZN32 1-361); conditions: protein: recombinant; tags: N-terminal GST; dsDNA, one strand shown
T7 sequence: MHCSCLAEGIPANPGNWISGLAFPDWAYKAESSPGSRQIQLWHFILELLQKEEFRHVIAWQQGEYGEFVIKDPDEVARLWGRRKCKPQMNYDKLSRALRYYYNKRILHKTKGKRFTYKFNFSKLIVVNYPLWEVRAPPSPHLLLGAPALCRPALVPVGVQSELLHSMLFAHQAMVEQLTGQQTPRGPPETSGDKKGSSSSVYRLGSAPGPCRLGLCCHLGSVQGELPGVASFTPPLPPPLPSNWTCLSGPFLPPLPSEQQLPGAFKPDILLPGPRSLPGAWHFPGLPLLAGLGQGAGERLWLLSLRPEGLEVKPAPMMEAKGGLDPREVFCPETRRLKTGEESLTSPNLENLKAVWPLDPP
Outline: as §1

ETS2 = biological target: T8, ETS2 (Homo sapiens, UniProt P15036 1-469); conditions: protein: recombinant; tags: N-terminal GST; dsDNA, one strand shown
T8 sequence: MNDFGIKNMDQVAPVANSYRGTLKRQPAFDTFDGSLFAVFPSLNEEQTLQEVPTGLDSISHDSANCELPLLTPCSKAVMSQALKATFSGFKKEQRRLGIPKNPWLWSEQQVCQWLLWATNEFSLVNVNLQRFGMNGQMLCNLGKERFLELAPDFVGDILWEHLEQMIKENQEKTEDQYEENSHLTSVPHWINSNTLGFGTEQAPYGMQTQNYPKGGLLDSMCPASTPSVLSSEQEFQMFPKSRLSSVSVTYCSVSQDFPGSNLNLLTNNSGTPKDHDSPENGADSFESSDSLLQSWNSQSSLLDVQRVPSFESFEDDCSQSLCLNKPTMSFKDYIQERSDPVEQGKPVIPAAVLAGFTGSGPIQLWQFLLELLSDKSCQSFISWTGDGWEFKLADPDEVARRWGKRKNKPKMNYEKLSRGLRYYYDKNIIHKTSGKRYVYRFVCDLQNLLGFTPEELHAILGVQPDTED
Outline: as §1

SPDEF = biological target: T9, SPDEF (Homo sapiens, UniProt O95238 1-335); conditions: protein: recombinant; tags: N-terminal GST; dsDNA, one strand shown
T9 sequence: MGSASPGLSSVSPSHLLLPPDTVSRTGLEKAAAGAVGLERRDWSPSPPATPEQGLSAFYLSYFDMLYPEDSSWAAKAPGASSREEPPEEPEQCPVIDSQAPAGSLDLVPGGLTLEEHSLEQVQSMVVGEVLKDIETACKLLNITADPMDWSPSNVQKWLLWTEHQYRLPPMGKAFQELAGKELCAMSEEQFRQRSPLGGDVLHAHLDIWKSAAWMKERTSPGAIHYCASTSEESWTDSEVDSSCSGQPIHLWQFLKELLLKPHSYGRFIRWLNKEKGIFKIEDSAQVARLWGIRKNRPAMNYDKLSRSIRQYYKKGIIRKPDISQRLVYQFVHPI
Outline: as §1

ETV7 = biological target: T10, ETV7 (Homo sapiens, UniProt Q9Y603 1-341); conditions: protein: recombinant; tags: N-terminal GST; dsDNA, one strand shown
T10 sequence: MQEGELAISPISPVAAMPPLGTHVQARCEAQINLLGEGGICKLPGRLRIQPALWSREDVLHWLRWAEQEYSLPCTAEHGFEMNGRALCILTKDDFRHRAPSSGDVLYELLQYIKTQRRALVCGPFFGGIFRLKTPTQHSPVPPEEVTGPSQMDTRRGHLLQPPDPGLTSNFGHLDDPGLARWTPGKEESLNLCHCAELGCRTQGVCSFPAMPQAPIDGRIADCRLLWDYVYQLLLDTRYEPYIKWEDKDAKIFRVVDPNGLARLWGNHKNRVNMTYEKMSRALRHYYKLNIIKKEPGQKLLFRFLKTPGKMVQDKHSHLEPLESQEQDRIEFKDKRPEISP
Outline: as §1

ELF5 = biological target: T11, ELF5 (Homo sapiens, UniProt Q9UKW6-2 1-255); conditions: protein: recombinant; tags: N-terminal GST; dsDNA, one strand shown
T11 sequence: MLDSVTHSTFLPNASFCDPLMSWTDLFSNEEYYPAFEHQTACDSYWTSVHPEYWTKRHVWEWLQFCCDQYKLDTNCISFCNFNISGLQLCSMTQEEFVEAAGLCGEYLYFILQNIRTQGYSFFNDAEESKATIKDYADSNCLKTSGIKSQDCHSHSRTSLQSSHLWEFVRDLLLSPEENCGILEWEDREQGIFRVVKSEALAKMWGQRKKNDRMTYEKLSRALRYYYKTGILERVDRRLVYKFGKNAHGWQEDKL
Outline: as §1

ETV3 = biological target: T12, ETV3 (Homo sapiens, UniProt P41162-2 1-143); conditions: protein: recombinant; tags: N-terminal GST; dsDNA, one strand shown
T12 sequence: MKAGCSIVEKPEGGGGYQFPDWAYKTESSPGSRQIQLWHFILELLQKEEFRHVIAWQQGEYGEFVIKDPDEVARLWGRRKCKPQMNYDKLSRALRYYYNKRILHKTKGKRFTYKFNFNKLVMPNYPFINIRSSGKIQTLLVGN
Outline: as §1

ETV6 = ETV6 (Homo sapiens, UniProt P41212 1-452); conditions: protein: recombinant; tags: N-terminal GST; dsDNA, one strand shown
Sequence of ETV6 (P41212 whole entry): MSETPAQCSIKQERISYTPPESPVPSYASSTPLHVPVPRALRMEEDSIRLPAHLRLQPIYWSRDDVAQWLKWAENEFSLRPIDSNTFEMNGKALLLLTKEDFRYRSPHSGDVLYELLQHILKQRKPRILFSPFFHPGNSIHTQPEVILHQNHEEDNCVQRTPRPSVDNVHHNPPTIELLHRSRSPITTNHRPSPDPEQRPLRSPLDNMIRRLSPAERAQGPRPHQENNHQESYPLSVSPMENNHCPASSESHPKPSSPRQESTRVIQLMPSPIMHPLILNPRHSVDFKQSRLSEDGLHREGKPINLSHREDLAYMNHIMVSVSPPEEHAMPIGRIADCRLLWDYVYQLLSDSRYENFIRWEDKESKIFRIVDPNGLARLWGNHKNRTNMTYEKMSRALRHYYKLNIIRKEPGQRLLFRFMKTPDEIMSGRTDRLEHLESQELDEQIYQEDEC
Outline: as §1

AATTGT was tested, and the binding signal (FEV) was 1.25 fold enrichment (6-mer frequency, TF over GST control), the binding signal (ETV5) was 1.2 fold enrichment (6-mer frequency, TF over GST control) and the binding signal (HSF1) was 1.18 fold enrichment (6-mer frequency, TF over GST control). The binding signal (SPIC) was 1.26 fold enrichment (6-mer frequency, TF over GST control), the binding signal (ELF4) was 1.29 fold enrichment (6-mer frequency, TF over GST control) and the binding signal (ELK4) was 1.14 fold enrichment (6-mer frequency, TF over GST control). The binding signal (ETV2) was 1.33 fold enrichment (6-mer frequency, TF over GST control), the binding signal (ELF3) was 1.31 fold enrichment (6-mer frequency, TF over GST control) and the binding signal (CRX) was 1.17 fold enrichment (6-mer frequency, TF over GST control). The binding signal (ETV1) was 1.22 fold enrichment (6-mer frequency, TF over GST control), the binding signal (ERF) was 1.36 fold enrichment (6-mer frequency, TF over GST control) and the binding signal (ETV3L) was 1.29 fold enrichment (6-mer frequency, TF over GST control). For the same sequence, the binding signal (ETS2) was 1.31 fold enrichment (6-mer frequency, TF over GST control), the binding signal (SPDEF) was 1.21 fold enrichment (6-mer frequency, TF over GST control) and the binding signal (ETV7) was 1.39 fold enrichment (6-mer frequency, TF over GST control). The binding signal (ELF5) was 1.35 fold enrichment (6-mer frequency, TF over GST control), the binding signal (ETV3) was 1.31 fold enrichment (6-mer frequency, TF over GST control) and the binding signal (ETV6) was 1.26 fold enrichment (6-mer frequency, TF over GST control).
